Screening data as filed in PubChem.
The list is not random: actives were taken first. Their share in the collection is about 4.8%.
ssDAF-12 act = activates DAF-12 receptor from parasite S. stercoralis. HEK293 ssDAF-12/GRIP1 lit1-tk-luc reporter, luminescence; % of 3 µM dafachronic acid response. activation, % at 6.8 µM. actives 1% (n = 370,000). AID 652126;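 active means activation above the mean over all tested compounds plus 3 SD, cut at about 0.9% in these data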
Rev-erbA mod = modulates human Rev-erb alpha binding to DNA | activity, % at 10 µM | actives 0.79% (n = 370,000) | Rev-erbα–FITC-DNA binding, fluorescence polarization, 90 min;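 active means activity above about 14%, limit read from the data; passing the limit was not always enough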
Target sequence (P20393 whole entry, looked up): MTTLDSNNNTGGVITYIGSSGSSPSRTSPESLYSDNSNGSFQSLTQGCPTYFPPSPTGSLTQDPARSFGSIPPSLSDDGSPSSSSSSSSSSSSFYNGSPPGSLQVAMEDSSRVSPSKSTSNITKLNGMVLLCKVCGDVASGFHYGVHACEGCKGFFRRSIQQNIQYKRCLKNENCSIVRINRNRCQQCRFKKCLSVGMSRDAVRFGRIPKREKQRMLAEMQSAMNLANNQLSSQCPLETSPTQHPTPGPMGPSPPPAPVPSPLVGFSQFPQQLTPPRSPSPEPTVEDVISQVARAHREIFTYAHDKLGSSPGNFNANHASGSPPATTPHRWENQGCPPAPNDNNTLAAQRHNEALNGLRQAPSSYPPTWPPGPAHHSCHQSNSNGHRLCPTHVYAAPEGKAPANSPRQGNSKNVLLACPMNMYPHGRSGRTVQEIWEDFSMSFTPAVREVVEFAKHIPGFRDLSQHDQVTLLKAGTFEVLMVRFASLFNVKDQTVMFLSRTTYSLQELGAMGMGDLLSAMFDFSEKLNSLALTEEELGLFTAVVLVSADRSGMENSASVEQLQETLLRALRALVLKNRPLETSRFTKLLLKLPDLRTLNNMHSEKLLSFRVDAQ
DAX1 inh-1 = inhibitors of human orphan nuclear receptor DAX1 (NR0B1); HEK293 Gal4-DAX1 luciferase reporter, luminescence; inhibition, % at 6.75 µM; actives 0.99% (n = 340,000); AID 504766;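 active means inhibition above the mean over all tested compounds plus 3 SD, cut at about 4.2% in these data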;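 further: inhibition shows as a rise in luminescence from relieved DAX1 repression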
hcDAF12 agonist = activates DAF-12 receptor from parasite H. contortus. activation, % at 6.8 µM. HEK293 hcDAF-12 lit1-tk-luc reporter, luminescence; 0% DMSO, 100% Δ7-dafachronic acid. actives 1.4% (n = 370,000);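 active means activation above the mean of all tested compounds plus 3 SD, cut at about 5.5% in these data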
DAX1 inh-2 = blocks DAX1 repression of SF-1 activated StAR promoter; HEK293T StAR-luciferase reporter, SF-1/DAX-1 repression relief; inhibition, % at 6.8 µM; actives 1.1% (n = 370,000);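 active means inhibition above the mean over all tested compounds plus 3 SD, cut at about 3.6% in these data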;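 further: higher inhibition means more luminescence from relief of DAX-1 repression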
hgDAF12 agonist = activates the H. glycines DAF-12 receptor ligand-binding domain; actives 1.8% (n = 370,000); AID 687014; activation, % at 6.8 µM; HEK293 GAL4-hgDAF12 UAS-luciferase reporter, agonist luminescence; normalized to butyrate control;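 active means activation above a cutoff set at the mean of all screened compounds plus 3 SD, cut at about 10% in these data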
NR1D1 mod conf = Rev-erb alpha (human) modulation, hit confirmation | shares compounds with Rev-erbA mod | Rev-erb alpha FITC-DNA binding, fluorescence polarization, 90 min | activation, % at 25 µM | actives 61% (n = 3,000);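 active means activation at or above a set limit, or at least 3 SD above the negative control mean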
RORg counter = affects RORgamma DNA binding in a Rev-erb alpha counter-screen | purified RORgamma protein-FITC-DNA binding, fluorescence polarization | IC50, µM | actives 8% (n = 910) | shares compounds with Rev-erbA mod | AID 1259320;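 active means Compounds whose fitted half-maximal concentration for disrupting protein-DNA binding is below 10 micromolar; the record names Rev-erb in its text, so the target is in doubt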
Of the large screens only hits and unclear results are named; the others gave an inactive call (follow-up assays come after a bar, where shown).

O=C(Nc1ccc(F)cc1F)Nc1sccc1-c1nc2ccccc2s1	none
Cc1ccccc1CN(C)CCS(=O)(=O)c1cc(Cl)ccc1Cl	Rev-erbA mod 16 | NR1D1 mod conf inactive
CC(CCN1CCC(C(O)(c2ccccc2)c2ccccc2)CC1)Oc1ccccc1C#N (stereo not drawn)	none (no result: DAX1 inh-1)
O=C(OCc1cn(Cc2cccc(Cl)c2)nn1)N1CCOCC1	none (no result: DAX1 inh-1)
CC1(C)OC(=O)C2=C(CC(CCc3ccccc3)OC2c2ccc(F)cc2)O1 (stereo not drawn)	none (no result: DAX1 inh-1)
Brc1ccc2ncc(Br)cc2c1	Rev-erbA mod 45 | NR1D1 mod conf 33 | RORg counter inactive
Cc1ccc(CN(C)C(=O)C2CCN(C(=O)Nc3ccccc3)CC2)o1	none
Cc1nn2c(-c3ccccc3)nnc2c2ccccc12	none
Fc1ccc2nc(Nc3nc4c(F)cc(F)cc4s3)sc2c1	Rev-erbA mod 53.0 | NR1D1 mod conf 41.3 | RORg counter inactive
COc1ccc(C(=O)COC(=O)c2cc(=O)[nH]c3ccccc23)c(OC)c1	ssDAF-12 act 1.0, Rev-erbA mod 76.7 | NR1D1 mod conf 37.0 | RORg counter inactive
O=C(c1cccs1)N1C(=O)c2cccc3cccc1c23	Rev-erbA mod 51 | NR1D1 mod conf 42 | RORg counter inactive
O=C(CSc1ncnc2c1oc1ccccc12)Nc1nc2ccccc2s1	none
CCOC(=O)c1c(NC(=O)CSc2nc3ccccc3c(=O)n2-c2ccccc2)sc(C(C)=O)c1C	Rev-erbA mod 140.3 | NR1D1 mod conf inactive
C=CCN1C(=O)/C(=C\C=C2\N(C)c3ccccc3C2(C)C)SC1=S	Rev-erbA mod 25 | NR1D1 mod conf 39 | RORg counter inactive
FC(F)(F)c1cc(CNC2CCC23CCC(c2ccccc2)CC3)ccc1Cl (stereo not drawn)	none (no result: DAX1 inh-1, DAX1 inh-2)
COc1ccc(-c2nnc(SCc3nc4ccccc4s3)n2C(C)C)cc1	none
CCOC(=O)N1CCN(c2ncnc3c2cnn3-c2ccc(OC)cc2)CC1	none
O=C(CS(=O)(=O)c1ccc(F)cc1)Nc1nccs1	none
CCc1nnc(NC(=O)Nc2ccccc2OC)s1	none
CCc1nnc(NC(=O)CSc2nc3c(cc2C#N)CCCC3)s1	Rev-erbA mod 33.8 | NR1D1 mod conf 22.9
CC(=O)Nc1ccc(/C(C)=N/NC(=O)c2ccncc2)cc1	none
O=C(N=c1ccn(-c2nc3ccccc3nc2NS(=O)(=O)c2ccccc2)cc1)c1cccs1	Rev-erbA mod 174 | NR1D1 mod conf 145 | RORg counter inactive
CS(=O)(=O)c1ccc2nc(NC(=O)c3ccc(Cl)cc3)sc2c1	Rev-erbA mod 38 | NR1D1 mod conf inactive
O=C(NN1CCOCC1)c1cc(-c2ccc(Br)s2)nc2ccccc12	Rev-erbA mod 32 | NR1D1 mod conf inactive
CC1=NN(c2ccccc2)C(=O)/C1=C/C=C/C=C/N(C)C	Rev-erbA mod 51 | NR1D1 mod conf 53
O=c1c2ccccc2n(Cc2ccccc2)n1[C@@H](Cc1ccccc1)Cn1cc(C2CCCC2)nn1	none (no result: DAX1 inh-1)
Cc1ccc2cc(CN(c3ccccc3)S(=O)(=O)c3ccccc3)c(=O)[nH]c2c1	Rev-erbA mod 30.9 | NR1D1 mod conf inactive
COc1ccc2c(c1)oc(=O)c1c3ccccc3[nH]c21	Rev-erbA mod 75 | NR1D1 mod conf 62 | RORg counter inactive
CC1=NN(c2ccccc2)C(=O)C1c1ccccc1 (stereo not drawn)	none
O=C1C(Cl)=C(NC2CCCCC2)C(=O)N1c1ccc(Cl)cc1	Rev-erbA mod 40 | NR1D1 mod conf inactive
OCC1OC(Oc2cccc3ccccc23)C(O)C(O)C1O (stereo not drawn)	Rev-erbA mod 26.4 | NR1D1 mod conf inactive
COc1cc(OC)cc(-c2c(Sc3ccccc3)c3cc(-c4ccc(SC)cc4)ccc3n2C)c1	Rev-erbA mod 29 (no result: DAX1 inh-1) | NR1D1 mod conf 35 | RORg counter inactive
O=C(N1CCc2ccccc2C1)n1cc(C(O)(c2ccccc2)c2ccccc2)nn1	none (no result: DAX1 inh-1, DAX1 inh-2)
CCCCN1C(=O)/C(=C/C=C2\Oc3ccccc3N2CC)SC1=S	Rev-erbA mod 15 | NR1D1 mod conf 62 | RORg counter inactive
CCN=C1NC(c2ccc(C(F)(F)F)cc2)C(C(=O)OC)=C(C)N1Cc1cccc(C(F)(F)F)c1 (stereo not drawn)	none (no result: DAX1 inh-1)
COc1ccc(-c2nc3ccc(Br)cn3c2Cc2ccccc2C(F)(F)F)cc1OC	Rev-erbA mod 16 (no result: DAX1 inh-1) | NR1D1 mod conf inactive
COC(=O)CCN(Cc1ccc(OC)cc1OC)S(=O)(=O)c1ccccc1Br	none (no result: DAX1 inh-1)
CCCC1CCC2(CCCN2CCOC(=O)Nc2ccc(OC)cc2)CC1 (stereo not drawn)	none (no result: DAX1 inh-1, DAX1 inh-2)
CCOC(=O)c1cccc(C(=O)OCC)n1	none
COc1ccc(Cn2ccc3ccc(-c4ccc5ccn(Cc6ccc(C#N)cc6)c5c4)cc32)cc1	Rev-erbA mod 37.9 (no result: DAX1 inh-1) | NR1D1 mod conf inactive
COC(=O)[C@]1(C#N)CC(=O)N(C)[C@@H]1c1ccccc1	none (no result: DAX1 inh-1)
Cc1cc(C)c2c(n1)nn1c(N3CCN(c4ccccc4)CC3)cc(C)nc21	Rev-erbA mod 40.2 | NR1D1 mod conf 26.3
Cc1[nH]nc2c1C(c1ccc(F)cc1)N(Cc1ccccc1)C2=O (stereo not drawn)	none (no result: DAX1 inh-1)
O=S1(=O)c2c(cccc2N2CCSCC2)Oc2ccccc2CN1Cc1cn(Cc2ccccc2C(F)(F)F)nn1	none (no result: DAX1 inh-1)
CCCCCCCCN1C(=O)[C@@H](CC(=O)N2CCN(C(=O)OCC)CC2)C[C@@]2(C(=O)OC)C1=C[C@H](COCc1ccccc1)O[C@@H]2C	none (no result: DAX1 inh-1)
O=C(Nc1ccccc1Cl)OC1CC2CC1[C@H]1CCCCN1[C@H]2Cc1ccccc1 (stereo partly drawn)	none (no result: DAX1 inh-1)
Cc1ccc(-n2nc(C)c3c(-c4cccs4)c(C#N)c(N)nc32)cc1	Rev-erbA mod 60.1 | NR1D1 mod conf 30.3
COc1ccc(C(C)=O)cc1COC(=O)c1c(C)noc1C	none
O=C(/C(=C(\[O-])c1ccccc1)[n+]1ccc2ccccc2c1)c1ccc([N+](=O)[O-])cc1	none
O=C(CCSc1nnc2ccc3ccccc3n12)Nc1ccc(F)cc1	Rev-erbA mod 44 | NR1D1 mod conf 22
CCC[C@H]1[C@@H](NCc2cccs2)CC[C@@]23CCCN2C(=O)CCC[C@@H]13	Rev-erbA mod 21 (no result: DAX1 inh-1, DAX1 inh-2) | NR1D1 mod conf 11
